# FBA Mtb inh = Mtb FBA enzyme inhibitors, primary screen, biochemical, fluorescence, strain H37Rv. Fructose-bisphosphate aldolase (Mycobacterium tuberculosis (strain ATCC 25618 / H37Rv)), …. purified M. tuberculosis FBA, fluorescence read-out. inhibition, % at 1 µM. 2.3% of 360,000 active; in the data active = inhibition above about 27%;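 note: 0% = vehicle and 100% = reference inhibitor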
# Target sequence (P9WQA3 whole entry, looked up): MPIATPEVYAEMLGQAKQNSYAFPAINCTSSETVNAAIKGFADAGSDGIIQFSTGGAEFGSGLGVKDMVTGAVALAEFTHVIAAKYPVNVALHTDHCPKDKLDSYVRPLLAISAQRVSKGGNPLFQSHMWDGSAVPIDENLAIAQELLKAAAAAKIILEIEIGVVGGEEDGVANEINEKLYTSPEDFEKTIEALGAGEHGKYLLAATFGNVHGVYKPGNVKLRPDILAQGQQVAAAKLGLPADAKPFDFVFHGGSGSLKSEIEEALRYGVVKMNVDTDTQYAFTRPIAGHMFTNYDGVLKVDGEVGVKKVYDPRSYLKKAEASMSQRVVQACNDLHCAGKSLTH
# BoNT-F LC inh = BoNT/F light chain protease inhibitors, primary screen, biochemical, flow cytometry, MLPCN library | Multiplex microsphere protease cleavage assay | inhibition, % at 10 µM | 0.22% of 360,000 active | AID 588497, 2011; in the data active = inhibition above about 35%, passing the limit was not always enough; inconclusive = no clear call, values can overlap the other calls; note: plate controls were buffer without enzyme for full effect and enzyme alone for no effect
# Anthrax LF inh2 = Bacillus anthracis LF protease inhibitors, primary screen, biochemical, multiplex microsphere, MLPCN library; 0.12% of 360,000 active; multiplex microsphere protease cleavage assay; inhibition, % at 10 µM; Lethal factor (Bacillus anthracis), P15917; note: plate controls were buffer without enzyme for full effect and enzyme alone for no effect
# Bead autofluor = counter-screen for toxin protease inhibitors: compound fluorescence | compound autofluorescence counterscreen, microsphere flow cytometry; stronger effect = higher value | fluorescence intensity (test concentration not listed) | 3.1% of 360,000 active | AID 624483; in the data active = fluorescence intensity above about 16000; inconclusive = no clear call, values can overlap the other calls
# GDH-TPI counter = GDH-TPI coupling enzyme inhibitors, primary screen, artefact control for M. tuberculosis FBA inhibitor project, biochemical, absorbance, full deck. AID 588335, 2011. GDH-TPI coupled enzyme counterscreen, NADH absorbance. 1.2% of 360,000 active. inhibition, % at 4.8 µM; in the data active = inhibition above about 30%;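 note: 0% = DMSO wells and 100% = wells lacking the enzyme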
# BoNT A protease = BoNT/A light chain protease inhibitors, primary screen, biochemical, flow cytometry, MLPCN library; multiplex microsphere protease substrate cleavage; inhibition, % at 10 µM; 0.17% of 360,000 active; note: plate controls were buffer without enzyme for full effect and enzyme alone for no effect
# Numbers without * were called inactive; ? = inconclusive; nt = not tested or not shown; + = active, no number. Hits are enriched below; roughly 6.7% of the tested compounds scored in any of these assays. Cut-off read from the data, not from the text of the source, unless noted: active = inhibition above about 30%; inconclusive = no clear call, values can overlap the other calls; inactive = below that.
SMILES,FBA Mtb inh,BoNT-F LC inh,Anthrax LF inh2,Bead autofluor,GDH-TPI counter,BoNT A protease
O=C(NN=Cc1ccc(F)cc1)C1CC1,2,8,-2,4039,0,0
COCCn1c(=N)c(C(=O)NCc2ccco2)cc2c(=O)n3ccccc3nc21,138*,-7,-2,3536,3,0
CCCn1nnnc1NCc1cccc(Cl)c1,1,12,6,4051,4,-2
Cc1cc(C)c(NC(=O)C(C)Sc2nc3ccc(N4C(=O)c5ccccc5C4=O)cc3s2)c(C)c1 (stereo not drawn),0,0,-2,16290*,11,?
Cc1cc(=O)oc(C)c1C(=O)NCC(C)C,2,3,-1,10695,7,1
Cc1ccccc1-c1ccc(=O)n(CC(=O)Nc2ccc(C(=O)N3CCCC3)cc2)n1,1,-7,4,6630,11,0
CC(O)(CS(=O)(=O)c1cccc(C(F)(F)F)c1)C(=O)Nc1cccc(C(F)(F)F)c1 (stereo not drawn),0,-4,-4,10906,1,1
O=C(O)C1(NS(=O)(=O)c2ccc(Cl)cc2)CCCCC1,0,2,-4,19428*,-11,?
C#CCOCCOCCOCCNc1nc(N2CCOCC2)nc(N2CCN(C(=O)[C@H](CCCCN)n3cc([C@@H](N)CO)nn3)CC2)n1,-1,-2,-4,3996,7,0
O=C(/C=C/c1cccs1)c1ccc(NC(=O)c2cccc(Br)c2)cc1,-1,34,3,3447,40*,1
CCOC(=O)c1c(C)[nH]c(C(=O)N/N=C/c2ccc(Br)cc2)c1C,-1,1,1,2140,17,0
Cc1ncsc1C(=O)Nc1nc2c(s1)CC(C)CC2 (stereo not drawn),-2,-2,-6,16464*,28,-1
COc1cccc(-c2nnc(SCC(=O)Nc3ccc(OC)c(OC)c3)n2N)c1,1,-4,-1,23134*,6,-2
CC(=O)Oc1ccc(-c2nc3ccccc3c(=O)o2)cc1,0,33,-3,3425,-3,0
COc1cc(/C=C/C(=O)OCC(=O)N2CCc3ccccc32)cc(OC)c1OC,15,-3,4,3553,7,0
C(=N\n1cnnc1)/c1ccc(N2CCOCC2)cc1,5,4,2,7937,34*,1
COc1ccc(CCNC(=O)Cn2nc(C)n3nc(-c4ccccc4)cc3c2=O)cc1OC,-1,4,-2,5537,1,2
C=C(C)C1CC=C(C)/C(=N/NC(=O)CNc2ccc(OCC)cc2)C1 (stereo not drawn),-4,0,-13,21006*,3,?
CC12CCC(C(=O)NCc3ccc(Cl)cc3)(OC1=O)C2(C)C (stereo not drawn),-3,-3,3,21504*,-1,-3
COc1cc(-c2noc(CCCC(=O)Nc3ccc(C(N)=O)cc3)n2)cc(OC)c1OC,3,-4,3,5575,4,0
COc1cccc(-c2cc(C(=O)Nc3c(C)nn(Cc4ccccc4C)c3C)no2)c1,-1,4,0,19715*,8,4
CCCCNc1c(-c2cccc(-c3cc(C(C)=O)cs3)c2)nc2cc(C)ccn12,3,-8,-1,3080,33*,0
CC(=O)Nc1sc(-c2ccccc2)nc1-c1ccccc1,9,-9,-6,5519,6,0
CCOc1ccc(C(C)(C)C)cc1S(=O)(=O)N1CCOCC1,0,7,-3,2020,1,0
COc1ccc(-c2cc(C(F)(F)F)c(C#N)c(=O)[nH]2)cc1,+,-2,-1,4303,25,0
SMILES,FBA Mtb inh,BoNT-F LC inh,Anthrax LF inh2,Bead autofluor,GDH-TPI counter,BoNT A protease
CCOC(=O)c1cc2ccc(OC(=O)c3ccco3)cc2oc1=O,+,0,2,9982,9,0
Nc1c(Cl)cc(C2=NCCn3c2c2ccccc2[n+]3[O-])cc1Cl,-1,4,-8,3643,18,0
Nc1c(S(=O)(=O)c2cccs2)c2nc3ccccc3nc2n1Cc1cccs1,119*,-4,-1,2901,13,0
Cc1ccccc1C(O)c1ccccn1 (stereo not drawn),0,-2,-1,24308*,3,-1
CC(=O)N1N=C2c3ccccc3CCC2C1c1cccs1 (stereo not drawn),-3,4,-6,6489,9,0
COc1ccc(OC)c(N(CC(=O)N2CCC(C)CC2)S(=O)(=O)c2ccccc2)c1,-2,0,-7,20367*,-7,?
CCn1c(=O)c2cc(C(=O)N(C)c3ccccc3F)sc2c2ccccc21,2,-7,-6,4313,14,0
COc1ccccc1CNS(=O)(=O)c1ccc2c(c1)CC(=O)N2C,1,-1,-1,5507,-18,1
Cc1cc2cc3c(cc2nc1SCC(=O)O)OCCO3,4,-22,-7,9164,33*,-2
COc1ccc(/C=C/C(=O)OCC(=O)N2CCCCCC2)cc1OC,11,-6,-4,3664,25,0
Cc1ccc(S(=O)(=O)c2nnn3c2nc(N2CCN(c4ccccn4)CC2)c2ccccc23)cc1C,1,5,-1,6399,6,0
CSc1ccc(N2CCN(CCCNC(=O)Nc3ccccc3F)CC2)cc1,-1,-8,-2,24815*,4,-4
COc1ccc(-c2c(C#Cc3ccsc3)c3cc(-c4ccc5cc[nH]c5c4)ccc3n2C)cc1,4,2,1,2924,17,0
CCOC(=O)C1=CN(Cc2cccc(F)c2)S(=O)(=O)N(CC)C1c1ccc2ccccc2c1 (stereo not drawn),2,-5,6,2948,2,0
Cc1ccc(C(=O)C(OC(=O)CNC(=O)c2ccc(Cl)cc2)c2ccccc2)cc1 (stereo not drawn),-2,5,0,21549*,7,?
O=C(Cn1cc([N+](=O)[O-])cn1)N1N=C(C(F)F)CC1(O)C(F)F (stereo not drawn),3,4,0,22225*,-1,2
COc1ccccc1C(=O)Nc1ccc2c(c1)nc(CCNC(C)=O)n2C,-3,-1,-1,21508*,-4,-3
CSc1ccccc1NC(=O)c1cnccn1,-1,-6,-2,16758*,23,?
Nc1ccc(C(O)(C(F)(F)F)C(F)(F)F)cc1,1,0,0,16402*,5,0
CNC(=O)c1ccc(NC(=O)CCNC(=O)Nc2ccccc2)cc1,0,0,3,6521,0,-3
COc1ccccc1C(=O)NC(=O)CSc1nc2nc(C)cc(C)n2n1,2,?,-5,?,2,-15

# Source: PubChem BioAssay
